This passage reports inhibition results from ChEMBL document CHEMBL1961873, “Compounds: GSK PKIS; Assays: Nanosyn kinase panel” (2012).

The target in test [1] is Dual specificity protein kinase CLK3 (Homo sapiens) (UniProt P49761). As to conditions: at 1 µM.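 Also: each value is the mean inhibition of CLK3.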
For test [2], the target named is Dual specificity tyrosine-phosphorylation-regulated kinase 1A (Homo sapiens) (UniProt Q13627). As to conditions: at 0.1 µM.
The target is the same in test [3]. As to conditions: at 1 µM.
The target of test [4] is Dual specificity tyrosine-phosphorylation-regulated kinase 1B (Homo sapiens) (UniProt Q9Y463). As to conditions: at 0.1 µM.
For test [5] the target is unchanged. As to conditions: at 1 µM.
The target of test [6] is T1, Dual specificity tyrosine-phosphorylation-regulated kinase 2 (Homo sapiens) (UniProt Q92630).
T1 sequence (whole entry): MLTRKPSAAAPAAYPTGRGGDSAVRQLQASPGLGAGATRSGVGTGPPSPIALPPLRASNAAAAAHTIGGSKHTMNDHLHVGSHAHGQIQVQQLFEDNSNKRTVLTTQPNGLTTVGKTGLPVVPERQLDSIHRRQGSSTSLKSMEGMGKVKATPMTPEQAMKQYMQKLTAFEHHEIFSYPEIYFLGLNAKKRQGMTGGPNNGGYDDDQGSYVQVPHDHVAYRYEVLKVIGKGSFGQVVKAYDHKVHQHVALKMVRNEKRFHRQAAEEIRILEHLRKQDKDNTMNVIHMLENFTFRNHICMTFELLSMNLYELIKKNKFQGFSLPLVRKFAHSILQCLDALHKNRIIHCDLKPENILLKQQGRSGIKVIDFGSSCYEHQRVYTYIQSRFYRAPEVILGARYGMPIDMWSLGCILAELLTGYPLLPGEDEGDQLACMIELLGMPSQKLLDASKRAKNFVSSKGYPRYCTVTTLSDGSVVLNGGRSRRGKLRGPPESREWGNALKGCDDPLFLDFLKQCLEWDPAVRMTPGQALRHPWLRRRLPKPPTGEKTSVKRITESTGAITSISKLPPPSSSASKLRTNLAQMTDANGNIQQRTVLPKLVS
As to conditions: at 0.1 µM.

In test [7] the target is T1, Dual specificity tyrosine-phosphorylation-regulated kinase 2 (Homo sapiens). As to conditions: at 1 µM.
For test [8], the target named is Glycogen synthase kinase-3 alpha (Homo sapiens) (UniProt P49840). As to conditions: at 0.1 µM.
Test [9] shares this target. As to conditions: at 1 µM.
Test [10] deals with Glycogen synthase kinase-3 beta (Homo sapiens) (UniProt P49841). As to conditions: at 0.1 µM.
Test [11] has the same target. As to conditions: at 1 µM.
For test [12], the target named is Homeodomain-interacting protein kinase 1 (Homo sapiens) (UniProt Q86Z02). As to conditions: at 0.1 µM.
Test [13] shares this target. As to conditions: at 1 µM.
For test [14], the target named is T2, Homeodomain-interacting protein kinase 4 (Homo sapiens) (UniProt Q8NE63).
T2 sequence (whole entry): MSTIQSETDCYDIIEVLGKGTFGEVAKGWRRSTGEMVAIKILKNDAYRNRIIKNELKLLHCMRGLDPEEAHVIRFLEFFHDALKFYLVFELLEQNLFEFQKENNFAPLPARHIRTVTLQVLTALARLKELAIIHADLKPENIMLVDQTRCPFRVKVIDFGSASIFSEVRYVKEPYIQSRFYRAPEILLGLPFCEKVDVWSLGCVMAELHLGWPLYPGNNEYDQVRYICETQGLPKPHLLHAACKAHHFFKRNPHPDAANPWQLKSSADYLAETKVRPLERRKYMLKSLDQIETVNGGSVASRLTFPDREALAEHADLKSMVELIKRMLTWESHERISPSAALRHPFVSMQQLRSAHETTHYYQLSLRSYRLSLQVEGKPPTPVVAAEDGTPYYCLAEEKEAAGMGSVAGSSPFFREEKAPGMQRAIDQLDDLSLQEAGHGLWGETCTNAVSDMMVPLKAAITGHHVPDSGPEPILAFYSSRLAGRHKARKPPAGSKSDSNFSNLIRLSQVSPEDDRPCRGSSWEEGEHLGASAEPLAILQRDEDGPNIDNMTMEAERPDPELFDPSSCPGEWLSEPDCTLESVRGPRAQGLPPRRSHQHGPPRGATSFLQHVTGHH
As to conditions: at 0.1 µM.

The target of test [15] is T2, Homeodomain-interacting protein kinase 4 (Homo sapiens). As to conditions: at 1 µM.
Test [16] deals with Mitogen-activated protein kinase 9 (Homo sapiens) (UniProt P45984). As to conditions: at 0.1 µM.
Test [17] has the same target. As to conditions: at 1 µM.
The target in test [18] is Mitogen-activated protein kinase 1 (Homo sapiens) (UniProt P28482). As to conditions: at 0.1 µM.
Test [19] has the same target. As to conditions: at 1 µM.
Test [20] concerns the target Mitogen-activated protein kinase 3 (Homo sapiens) (UniProt P27361). As to conditions: at 0.1 µM.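 Also: each value is a mean inhibition figure.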

Glycogen synthase kinase-3 alpha (Homo sapiens), sequence (P49840 2-483 limits assumed): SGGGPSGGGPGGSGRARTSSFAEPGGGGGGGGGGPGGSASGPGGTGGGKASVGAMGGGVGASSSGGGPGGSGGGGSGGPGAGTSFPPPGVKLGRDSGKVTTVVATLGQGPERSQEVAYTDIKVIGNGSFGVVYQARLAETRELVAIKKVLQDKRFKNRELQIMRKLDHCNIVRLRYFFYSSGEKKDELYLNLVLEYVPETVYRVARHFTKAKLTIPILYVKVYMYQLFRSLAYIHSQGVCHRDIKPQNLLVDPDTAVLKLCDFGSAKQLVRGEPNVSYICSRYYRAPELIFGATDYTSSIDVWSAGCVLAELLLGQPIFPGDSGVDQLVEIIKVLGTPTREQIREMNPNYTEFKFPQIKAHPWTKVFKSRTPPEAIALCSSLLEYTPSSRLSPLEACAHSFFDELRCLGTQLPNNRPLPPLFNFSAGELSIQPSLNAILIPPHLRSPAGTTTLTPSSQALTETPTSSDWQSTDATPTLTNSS
Dual specificity tyrosine-phosphorylation-regulated kinase 1B (Homo sapiens), sequence (Q9Y463 whole entry, looked up): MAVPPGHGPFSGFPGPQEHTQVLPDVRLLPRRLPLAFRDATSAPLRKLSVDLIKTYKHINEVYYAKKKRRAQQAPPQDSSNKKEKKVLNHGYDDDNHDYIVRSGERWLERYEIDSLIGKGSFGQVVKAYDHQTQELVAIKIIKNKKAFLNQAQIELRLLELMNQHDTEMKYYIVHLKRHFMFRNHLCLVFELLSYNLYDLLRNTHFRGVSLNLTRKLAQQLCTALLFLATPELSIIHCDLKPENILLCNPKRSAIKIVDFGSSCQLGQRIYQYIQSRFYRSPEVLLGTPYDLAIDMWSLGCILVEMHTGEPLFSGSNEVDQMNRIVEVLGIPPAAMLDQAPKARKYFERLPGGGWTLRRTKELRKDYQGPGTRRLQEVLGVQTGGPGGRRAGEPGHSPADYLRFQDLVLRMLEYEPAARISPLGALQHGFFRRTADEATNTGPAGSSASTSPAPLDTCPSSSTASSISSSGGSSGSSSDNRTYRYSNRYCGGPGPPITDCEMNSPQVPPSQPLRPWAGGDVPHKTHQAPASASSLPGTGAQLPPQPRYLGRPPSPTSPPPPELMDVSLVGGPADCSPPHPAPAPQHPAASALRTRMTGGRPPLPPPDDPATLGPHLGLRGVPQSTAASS
Mitogen-activated protein kinase 3 (Homo sapiens), sequence (P27361 whole entry): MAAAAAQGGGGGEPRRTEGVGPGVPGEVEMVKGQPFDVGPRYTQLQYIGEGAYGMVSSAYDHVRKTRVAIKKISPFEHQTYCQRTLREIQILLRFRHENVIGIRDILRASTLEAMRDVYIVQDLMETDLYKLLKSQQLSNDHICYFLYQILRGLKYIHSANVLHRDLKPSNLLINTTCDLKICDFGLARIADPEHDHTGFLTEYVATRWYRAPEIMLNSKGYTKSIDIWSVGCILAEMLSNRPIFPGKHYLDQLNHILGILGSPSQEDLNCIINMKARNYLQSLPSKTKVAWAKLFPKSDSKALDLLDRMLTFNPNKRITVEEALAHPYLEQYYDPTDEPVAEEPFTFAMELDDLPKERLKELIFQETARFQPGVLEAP
Glycogen synthase kinase-3 beta (Homo sapiens), sequence (P49841 whole entry, looked up): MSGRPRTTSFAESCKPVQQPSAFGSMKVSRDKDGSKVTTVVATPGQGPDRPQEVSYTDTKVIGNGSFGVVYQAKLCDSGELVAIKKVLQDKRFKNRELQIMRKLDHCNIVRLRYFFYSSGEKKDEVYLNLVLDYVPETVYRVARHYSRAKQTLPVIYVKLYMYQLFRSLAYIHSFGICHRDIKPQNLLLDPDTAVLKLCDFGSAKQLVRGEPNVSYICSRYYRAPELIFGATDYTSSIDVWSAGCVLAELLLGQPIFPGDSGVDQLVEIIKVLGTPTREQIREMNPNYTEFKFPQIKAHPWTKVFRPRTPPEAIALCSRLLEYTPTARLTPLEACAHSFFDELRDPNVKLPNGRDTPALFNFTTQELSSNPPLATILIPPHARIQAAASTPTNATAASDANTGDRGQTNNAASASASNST
Mitogen-activated protein kinase 9 (Homo sapiens), sequence (P45984 whole entry, looked up): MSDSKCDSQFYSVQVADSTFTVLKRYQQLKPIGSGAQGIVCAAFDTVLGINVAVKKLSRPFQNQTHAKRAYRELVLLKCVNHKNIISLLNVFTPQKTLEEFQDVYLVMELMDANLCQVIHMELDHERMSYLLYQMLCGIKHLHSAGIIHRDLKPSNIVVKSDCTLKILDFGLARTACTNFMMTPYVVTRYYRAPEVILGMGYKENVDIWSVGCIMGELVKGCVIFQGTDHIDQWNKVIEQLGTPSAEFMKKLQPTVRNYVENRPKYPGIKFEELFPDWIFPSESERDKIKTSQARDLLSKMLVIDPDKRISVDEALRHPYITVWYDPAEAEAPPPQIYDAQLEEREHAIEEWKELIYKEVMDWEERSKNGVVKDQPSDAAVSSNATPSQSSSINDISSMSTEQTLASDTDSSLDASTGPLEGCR
Dual specificity protein kinase CLK3 (Homo sapiens), sequence (P49761 whole entry, looked up): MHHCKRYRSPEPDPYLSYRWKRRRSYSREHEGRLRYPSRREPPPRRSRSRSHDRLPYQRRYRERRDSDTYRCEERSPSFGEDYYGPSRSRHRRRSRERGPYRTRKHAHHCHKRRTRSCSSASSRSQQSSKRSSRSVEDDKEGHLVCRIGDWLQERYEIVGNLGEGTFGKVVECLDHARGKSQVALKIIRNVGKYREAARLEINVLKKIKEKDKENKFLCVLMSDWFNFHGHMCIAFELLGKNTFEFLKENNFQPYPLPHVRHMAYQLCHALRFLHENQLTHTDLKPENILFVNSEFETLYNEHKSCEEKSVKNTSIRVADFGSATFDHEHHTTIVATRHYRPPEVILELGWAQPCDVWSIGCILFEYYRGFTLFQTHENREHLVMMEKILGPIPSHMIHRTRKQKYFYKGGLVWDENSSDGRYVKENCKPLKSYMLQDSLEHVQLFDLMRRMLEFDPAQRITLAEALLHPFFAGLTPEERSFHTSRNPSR
Homeodomain-interacting protein kinase 1 (Homo sapiens), sequence (Q86Z02 whole entry, looked up): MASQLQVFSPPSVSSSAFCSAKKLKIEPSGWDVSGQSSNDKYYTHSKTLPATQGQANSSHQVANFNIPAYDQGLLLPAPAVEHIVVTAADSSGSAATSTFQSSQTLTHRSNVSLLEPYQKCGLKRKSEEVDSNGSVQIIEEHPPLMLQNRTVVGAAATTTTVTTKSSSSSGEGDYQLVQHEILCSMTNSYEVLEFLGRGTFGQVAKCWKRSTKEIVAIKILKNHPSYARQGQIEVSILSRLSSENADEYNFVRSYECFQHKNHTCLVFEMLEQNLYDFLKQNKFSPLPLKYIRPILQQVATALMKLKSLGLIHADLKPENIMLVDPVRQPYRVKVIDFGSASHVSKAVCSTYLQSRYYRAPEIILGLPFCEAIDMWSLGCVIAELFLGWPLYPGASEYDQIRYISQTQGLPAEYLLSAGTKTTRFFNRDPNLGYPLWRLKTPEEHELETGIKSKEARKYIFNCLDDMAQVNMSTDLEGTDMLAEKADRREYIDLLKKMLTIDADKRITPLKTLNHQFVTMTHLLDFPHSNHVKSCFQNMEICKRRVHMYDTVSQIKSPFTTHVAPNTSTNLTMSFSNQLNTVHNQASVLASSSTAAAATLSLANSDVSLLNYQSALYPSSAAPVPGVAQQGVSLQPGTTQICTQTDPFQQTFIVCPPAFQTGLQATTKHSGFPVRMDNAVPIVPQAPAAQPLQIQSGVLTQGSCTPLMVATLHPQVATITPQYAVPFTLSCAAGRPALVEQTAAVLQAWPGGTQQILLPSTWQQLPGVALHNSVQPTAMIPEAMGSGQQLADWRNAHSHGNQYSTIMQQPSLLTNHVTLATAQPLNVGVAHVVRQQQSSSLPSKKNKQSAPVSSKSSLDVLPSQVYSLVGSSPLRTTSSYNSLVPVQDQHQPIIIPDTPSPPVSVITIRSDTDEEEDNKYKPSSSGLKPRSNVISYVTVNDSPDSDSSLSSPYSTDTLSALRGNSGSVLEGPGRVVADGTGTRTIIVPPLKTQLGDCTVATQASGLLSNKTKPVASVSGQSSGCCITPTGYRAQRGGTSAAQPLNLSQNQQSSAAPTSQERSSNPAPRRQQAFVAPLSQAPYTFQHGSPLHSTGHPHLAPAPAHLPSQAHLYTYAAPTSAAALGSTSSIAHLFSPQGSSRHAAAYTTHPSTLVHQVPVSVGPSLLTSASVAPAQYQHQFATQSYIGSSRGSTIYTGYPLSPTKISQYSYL
Mitogen-activated protein kinase 1 (Homo sapiens), sequence (P28482 whole entry): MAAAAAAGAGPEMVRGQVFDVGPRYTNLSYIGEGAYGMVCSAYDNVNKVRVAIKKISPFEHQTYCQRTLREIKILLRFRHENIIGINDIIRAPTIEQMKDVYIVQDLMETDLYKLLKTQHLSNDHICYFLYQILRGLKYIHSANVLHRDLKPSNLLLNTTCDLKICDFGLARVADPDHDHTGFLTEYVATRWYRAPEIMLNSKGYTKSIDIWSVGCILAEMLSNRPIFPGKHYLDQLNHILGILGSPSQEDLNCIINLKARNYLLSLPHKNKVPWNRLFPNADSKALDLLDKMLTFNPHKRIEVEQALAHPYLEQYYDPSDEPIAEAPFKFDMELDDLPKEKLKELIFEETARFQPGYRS

On to `CCn1cc(-c2ccnc3[nH]ccc23)c(-c2cccc(NC(=O)Nc3ccc(OCc4ccccc4)cc3)c2)n1`, for which the inhibition (as a rule, the change of the read-out against control, counted positive when it falls) in test [1] was -1.48%; in [2], -3.22%; in test [3] it was -2.65%; in [4] it was -1.6%; in test [5] it was -0.5%; in test [6], -0.82%. The inhibition in test [7] is -4.73%; in test [8], 2.29%; in [9] it was 3.64%; in test [10], 1.77%; in test [11] it was 3.94%; in test [12], -3.5%. Besides, the inhibition in [13] was -1.09%; in [14], -1.8%; in test [15] it was -0.81%; in test [16], 0.84%; in test [17] it was 1.92%; in test [18] it was 1.51%. Also, the inhibition in test [19] was 0.25%; in test [20], 1.98%.
`Fc1ccc(-c2nn3ncccc3c2-c2ccnc(Nc3ccc4c(c3)OCCO4)n2)cc1`: the inhibition in test [1] is 0.91%; in test [2], 1.5%; in test [3] it was 3.37%; in [4], 0.99%; in test [5], -1.69%; in test [6] it was 3.56%. Moreover, the inhibition in test [7] was 4.44%; in test [8], 19.6%; in [9], 59.7%; in [10], 39%; in test [11], 76.1%; in [12], -1.25%. Besides, the inhibition was -1.1% in test [13]; -0.3% in test [14]; 4.58% in test [15]; 58.4% in test [16]; 84.9% in test [17]; 2.51% in test [18]. Moreover, the inhibition in [19] turned out to be 11.1%; in [20], 5.61%.
`CNC(=O)c1cc(-c2ccc(F)cc2)cc(-c2ccc(S(=O)(=O)N3CCCC3)cc2)c1N`: the inhibition was 1.45% in test [1]; 2.86% in test [2]; 3.9% in [3]; -1.54% in test [4]; -0.38% in test [5]; 2.23% in test [6]. The inhibition in test [7] was 2.03%; in [8] it was 3.5%; in test [9] it was 5.1%; in [10], 2.65%; in [11], 4.74%; in test [12] it was -2.69%. In addition, the inhibition is -0.12% in test [13]; -0.78% in test [14]; 0.3% in test [15]; 1.82% in [16]; 2.81% in test [17]; 4.15% in test [18]. The inhibition in test [19] was determined as 4.03%; in test [20], 2.42%.
As to `Cc1ccc(O)cc1Nc1ccnc2cc(-c3ccccn3)ccc12`, the inhibition in test [1] was 2.88%; in test [2] it was 2.56%; in test [3], 4.96%; in test [4], 0.53%; in test [5] it was 1.85%; in test [6], 3.35%. The inhibition in test [7] was 5.79%; in test [8] it was 2.73%; in [9], 6.51%; in test [10], 1.23%; in test [11] it was 5.65%; in test [12], 1.24%. The inhibition was 5.57% in test [13]; 1.19% in [14]; 0.77% in [15]; 2.32% in [16]; 11.5% in test [17]; -0.57% in test [18]. For the same compound, the figures for the inhibition in [19] and in [20] were 4.7% and 1.59%, respectively.
For `COc1ccc(-c2cc(-c3c[nH]nc3-c3ccccn3)ccn2)cc1`, the inhibition was 1.7% in test [1]; 2.83% in [2]; 6.71% in test [3]; -0.15% in test [4]; 2.54% in [5]; 4.14% in test [6]. For the same compound, the inhibition worked out at 3.1% in test [7]; 3.67% in test [8]; 5.27% in [9]; 3.56% in test [10]; 6.22% in [11]; 4.42% in test [12]. In addition, the inhibition in [13] is 4.88%; in test [14], 2.68%; in test [15] it was -2.34%; in test [16], 4.47%; in [17], 9.74%; in test [18], 4.07%. Further, the values for the inhibition in [19] and in test [20] were 5.26% and 3.56%, respectively.
With `CCNC(=O)O[C@H]1CN[C@H](C#Cc2cc3ncnc(Nc4ccc(OCc5cccc(F)c5)c(Cl)c4)c3s2)C1`, the inhibition in test [1] was determined as 2.52%; in test [2] it was 1.66%; in test [3] it was 3.98%; in test [4] it was 0.74%; in test [5], 1.59%; in test [6] it was 3.13%. Also, the inhibition came to 5.14% in test [7]; 3.4% in [8]; 9.61% in [9]; 2.01% in [10]; 8.04% in test [11]; 2.47% in test [12]. The inhibition in [13] is 5.41%; in test [14], 2.15%; in test [15] it was 0.62%; in [16], 1.6%; in [17], 4.37%; in test [18], 1.5%. Also, the values for the inhibition in test [19] and in [20] were 2.66% and 0.46%, respectively.
